Screening data (PubChem BioAssay)
RT RNaseH block: HIV-1 RT RNase H inhibitors, primary screen, biochemical, fluorescence; hit rate 1.9% among 65,000; RT-RNase H RNA/DNA duplex cleavage; Gag-Pol polyprotein (Human immunodeficiency virus type 1 group M subtype B (isolate …; inhibition, % at 10 µM; in the data active = inhibition above about 50%
RmlCD inh mix: RmlC and RmlD coupled enzyme inhibitors, primary screen, biochemical, 384-well, compound mixtures, retest | inhibition, % at 5.5 µM | hit rate 0.39% among 110,000 | RmlC/RmlD coupled enzyme inhibition, 384-well mixture HTS; in the data active = inhibition above about 30%, passing the limit was not always enough
RmlCD fluor art: counter-screen for RmlC/RmlD inhibitors: fluorescence artifact, dose response, artefact control, biochemical; shares compounds with RmlCD inh mix; RmlC/RmlD assay fluorescence artifact counter-screen; calls only; hit rate 96% among 360; AID 1696, 2009; call rule not given here;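 also: compound alone with no enzyme and no substrates present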
Active calls of the source: *; i = inactive; . = no result given; + = active, no number. The sample as a whole holds a higher share of hits than the screen did.

SMILES	RT RNaseH block	RmlCD inh mix	RmlCD fluor art
CCOC(=O)CSc1nnc(-c2ccccc2OC)o1	-8	9	.
CCOC(=O)c1sc2nc(N3CCOCC3)c3c(c2c1N)CC(C)(C)N(C)C3	.	23	.
CCOC(=O)N1CCN(C(=O)CS(=O)(=O)c2cn(Cc3cccc(F)c3)c3ccccc23)CC1	.	6	.
CCOC(=O)c1cc2c(nc1N)CC(C)(CC)OC2 (stereo unspecified)	.	2	.
COc1ccccc1C(=O)Nc1ccc(C(=O)N2CCCC2)cc1	.	-9	.
Cc1cccc(-c2csc(NC(=O)c3cnccn3)c2C(=O)OC(C)C)c1	.	5	.
Cc1ccc(CNC(=O)Nc2cccs2)cc1	4	-8	.
Cc1ccc2nc(NC(=O)c3cccc(-c4cc5ccccc5oc4=O)c3)sc2c1	.	41*	+
CCc1cc2c(=O)c(Oc3ccccc3F)c(C)oc2c(CN(C)C)c1O	3	72*	+
Cc1cccc(/C=C2/S/C(=N/N=C3\CC4CCC3(C)C4(C)C)NC2=O)c1 (stereo unspecified)	.	-4	.
CCOc1ccc(N(CC(=O)N2CCc3ccccc32)S(=O)(=O)c2c(C)noc2C)cc1	5	-5	.
O=C(O)CC[C@@H](C(=O)O)N1C(=O)c2ccccc2C1=O	.	2	.
Nc1nc(N)c2nc(-c3ccccc3)c(N)nc2n1	1	119*	+
Nc1ccc2nn(-c3cccc4ccccc34)nc2c1	11	-180	.
Cc1ccc(CCNC(=O)Cn2cccc2)cc1	-3	-10	.
Cc1ccccc1-c1nn2c(-c3ccccc3)nnc2s1	-26	-12	.
CCN1C(=C2C(=O)c3ccccc3C2=O)C=Cc2ccccc21	-10	15	.
CC(C)CC(C(=O)Oc1ccc2c3c(c(=O)oc2c1)CCC3)N1C(=O)c2ccccc2C1=O (stereo unspecified)	.	.	+
Nc1cccc(-c2nc3cc(S(=O)(=O)c4ccc5oc(-c6cccc(N)c6)nc5c4)ccc3o2)c1	.	46*	+
Nc1nnnn1/N=C/c1cccc(OCc2ccccc2Cl)c1	.	-10	.
O=C(c1ccc2c(c1)OCO2)N1CCC2(CC1)Oc1ccc(Cl)cc1C(=O)C21CC(c2ccccc2)=NO1 (stereo unspecified)	.	-36	.
Cc1ccc(S(=O)(=O)N2CCOCC2)cc1C(=O)OCC(=O)N1CCc2ccccc2C1	-27	.	.
CCOC(=O)N1CCN(C(=O)c2ccc3nc4ccc(Cl)cc4c(=O)n3c2)CC1	-2	48*	+
COc1cccc(-c2cc(C(F)(F)F)n3ncc(C(=O)NCC4CCCO4)c3n2)c1 (stereo unspecified)	-22	8	.
C/C=C/C(=O)Nc1cccc(C2=NOC3(C2)C[C@@H](C(N)=O)N(C(=O)C(c2ccccc2)c2ccccc2)C3)c1 (stereo partly specified)	.	-41	.
SMILES	RT RNaseH block	RmlCD inh mix	RmlCD fluor art
Cn1c(C(=O)N2CCc3ccccc3C2)cc2c(=O)n3ccccc3nc21	-12	103*	+
COc1cccc(-c2nnc(SCC(=O)Nc3ccc(S(N)(=O)=O)cc3)n2C)c1	-7	-11	.
CC(C)c1nc2sc3c(NCc4ccco4)ncnc3c2c2c1COC(C)(C)C2	28	-19	.
Cc1cc(=O)oc2c(CN3CCC(C)CC3)c(O)c(Cl)cc12	5	149*	+
CCC(Sc1nc(C)cc(C)n1)C(=O)O (stereo unspecified)	-9	5	.
Cc1cc(C)n(-c2nncn2NC(=O)c2ccc(Cl)cc2O)n1	0	31	.
CN(C(=O)c1ccncc1)c1nnc(-c2ccccn2)s1	-3	108*	+
Clc1ccc(-c2nnc3sc(-c4ccc(Br)o4)nn23)cc1	48	2	.
O=C(CCCCCn1c(=S)[nH]c2cc3c(cc2c1=O)OCO3)N1CCN(C(=O)c2ccco2)CC1	10	-10	.
CC(C)OC(=O)c1nn2c(C(F)(F)F)cc(-c3ccco3)nc2c1Cl	.	17	.
CN1C[C@@H]2C(c3ccc(C(F)(F)F)cc3)C3(c4cccnc4)CC2(C3)[C@H]1c1ccccc1 (stereo partly specified)	.	-17	.
CC(C)Cn1c(-c2ccc(C#N)cc2)nc2c1c(=O)[nH]c(=O)n2CC(C)C	.	32*	+
CCOc1ccc(N2CC(=O)N(c3ccc(OCC)cc3)CC2=O)cc1	.	-15	.
COC(C/C=C/[C@H](O)[C@@H](C)OCc1ccccc1)OC	.	6	.
Cc1ccc(-c2nc3s/c(=C\c4ccco4)c(=O)n3n2)cc1	-15	0	.
CCOC(=O)c1c(N)sc2c1CCC(C)C2 (stereo unspecified)	5	-11	.
N#Cc1c(N)oc(-c2ccco2)c1-c1ccco1	-45	-33	.
Cc1nc(NC(=O)/C=C/c2ccccc2)sc1C(=O)Nc1ccccc1Cl	.	37*	+
CCOc1ccccc1N1CCN(S(=O)(=O)c2cccs2)CC1	-9	-6	.
CCOC(=O)C1CCCCN1Cc1ccccc1C(F)(F)F (stereo unspecified)	-8	-9	.
Cc1ccc2nsnc2c1S(=O)(=O)N1CCN(Cc2ccc3c(c2)OCO3)CC1	-52	-17	.
CC(=O)c1cc(-c2ccccc2)n(CC(=O)N2CCC(N3CCCCC3)CC2)c1C	-10	-86	.
COc1cccc(/C=C/c2nc3c(cnn3-c3ccccc3)c(=O)[nH]2)c1	.	.	+
CC(C)(C)S(=O)(=O)c1ccc(S(=O)(=O)C(C)(C)C)s1	.	-16	.
CC(=O)c1cc2cc(O)ccc2o1	-31	136*	+
SMILES	RT RNaseH block	RmlCD inh mix	RmlCD fluor art
O=C(NCCN1CCOCC1)c1ccc(=O)oc1	-2	43*	+
COc1ccc(-c2cc(C(F)(F)F)c(C#N)c(SCC(=O)Nc3nc(C)co3)n2)cc1	.	+	+
CNC(=O)Cn1nc(-c2ccc(C)c(S(=O)(=O)N(C)C)c2)c2ccccc2c1=O	.	7	.
CCOC(=O)C[C@H]1c2cc(F)ccc2S(=O)(=O)N1c1cccc(OC)c1	.	-9	.
COc1cccc(-n2nnnc2SCC(=O)c2cc(OC)ccc2OC)c1	32	38*	+
CNC(=O)COC(=O)c1cc(-c2ccco2)nc2ccccc12	.	.	+
Cc1coc(NC(=O)CSc2nc(-c3ccc(Cl)cc3)cc(C(F)(F)F)c2C#N)n1	.	4	.
O=S(=O)(c1cccc(-c2cn3cccnc3n2)c1)N1CCOCC1	22	67*	+
CCc1cc(=O)oc2c(C)c(O)c(CN(C)C)cc12	-5	82*	+
CCOC(=O)CNc1c(-c2ccc(F)cc2)nc2cnccn12	3	50*	+
CCC1S/C(=N/C(=O)NC2CCCCC2)NC1=O (stereo unspecified)	.	-5	.
CCN(CC)C(=O)c1[nH]cnc1C(=O)N[C@@H](C)C(=O)OC(C)(C)C	.	-3	.
Cc1sc2ncnc(NCC(c3ccco3)N3CCCC3)c2c1C (stereo unspecified)	.	-21	.
COc1ccc2c(c1)c1ncn(CCCN3CCOCC3)c(=O)c1n2C	.	106*	+
O=C(CSc1ccc2nnc(-c3cccnc3)n2n1)NCC1CCCO1 (stereo unspecified)	7	-4	.
COC(=O)c1sc2cnccc2c1N	-1	34*	+
O=C1CCCC2=C1C(c1ccccc1O)C1=C(CCCC1=O)O2	11	-7	.
COC(CNC(=O)c1coc2nc3ccccc3nc12)OC	.	.	i
CC1Oc2ccccc2N(Cc2ccccc2Cl)C1=O (stereo unspecified)	-26	5	.
